In PubChem BioAssay (NCATS):
Calls of active or inactive are those of the source. Calls follow the shape of the dose curve; as a rule, active = well fitted curve in the direction sought with a large enough effect; inconclusive = small, poorly fitted or top-dose-only effect, or another doubt; inactive = no such curve, though single readings can be large; an effect the other way counts as inactive or inconclusive.

System: not listed separately
Test: Confirmation and Secondary Assay for Modulators of Hemoglobin Beta Chain Splicing at IVS2 705 locus (AID 930);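 also: HeLa cells stably expressing the EGFP-705 splicing reporter; GFP fluorescence per well restored by corrected splicing of the IVS2-705 intron in EGFP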
Conditions: HeLa EGFP-705 splicing reporter, GFP fluorescence, 48 h; series mostly up to 46.1 µM
Procedure, shortened: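 Splice-correction reporter: EGFP cDNA split by beta-globin intron 2 bearing the 705 mutation, stably in HeLa. Compound incubation 2 days, 37C; fluorescent objects 5-250 µm summed per well.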

Compound	outcome
CCOC(=O)C1=C[C@@]2(CC)CCCN3CCc4c(n1c1ccccc41)C32 (some centres undefined)	inactive
CC1(C)C(=O)C=C[C@]2(C)C1CC(=O)[C@]1(C)C2CC[C@@]2(C)C(c3ccoc3)OC(=O)C3O[C@@]321 (some centres undefined)	inactive
CN1C[C@H](C(=O)N[C@@]2(C)O[C@@]3(O)C4CCCN4C(=O)C(Cc4ccccc4)N3C2=O)C[C@H]2c3cccc4[nH]cc(c34)C[C@H]21 (some centres undefined)	inactive
CCCCCC(=O)O[C@@]1(C(C)=O)CCC2C3CCC4=CC(=O)CC[C@@]4(C)C3CC[C@]21C (some centres undefined)	inactive

Target: Alpha-galactosidase A (Homo sapiens) (UniProt P06280)
Test: Counterscreen for Glucocerebrosidase Inhibitors: qHTS Assay for Human alpha-Galactosidase at pH 4.5 (AID 992)
Conditions: purified enzyme, fluorogenic substrate; series mostly up to 76.9 µM
Procedure, shortened: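 Concentration-response curves (0.7 nM to 77 uM final) were modeled with the Hill equation to give AC50. Reactions: 2 nM enzyme, 80 uM fluorogenic alpha-galactoside, pH 4.5 citric acid buffer, 20 min, room temperature.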

Sequence of Alpha-galactosidase A (Homo sapiens) (P06280 whole entry, looked up): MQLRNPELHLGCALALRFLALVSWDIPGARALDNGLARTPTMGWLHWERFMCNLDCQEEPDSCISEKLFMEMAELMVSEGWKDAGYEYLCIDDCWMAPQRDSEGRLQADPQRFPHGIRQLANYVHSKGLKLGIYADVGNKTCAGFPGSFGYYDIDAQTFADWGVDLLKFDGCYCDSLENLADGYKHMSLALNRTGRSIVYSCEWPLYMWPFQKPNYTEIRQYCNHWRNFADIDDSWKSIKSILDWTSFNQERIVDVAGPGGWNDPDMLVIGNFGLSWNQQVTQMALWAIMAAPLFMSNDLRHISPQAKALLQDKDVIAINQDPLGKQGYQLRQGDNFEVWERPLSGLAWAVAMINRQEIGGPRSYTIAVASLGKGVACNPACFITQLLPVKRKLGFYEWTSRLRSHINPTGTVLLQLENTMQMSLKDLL

Compound	outcome
CCc1nnc(NC(=O)c2ccc(NS(=O)(=O)c3ccccc3)cc2)s1	inactive
COc1ccc(Cl)cc1Nc1nc(NCCO)nc(N2CCCC2)n1	inactive
CCCCCCCCCN1C[C@H](O)[C@@H](O)[C@H](O)[C@H]1CO	inactive
Cc1cc(N2CCOCC2)nc2ccc(NC(=O)C3CCCCC3)cc12	inactive
CC(C)(C)Oc1ccccc1Nc1nc(NCCO)nc(N2CCCC2)n1	inactive

Target: alpha-glucosidase (Oryza sativa, rice) (UniProt Q653V4)
Test: Counterscreen for Glucocerebrosidase Inhibitors: qHTS Assay for Rice alpha-Glucosidase at pH 5.0 (AID 997)
Conditions: rice alpha-glucosidase enzyme activity; series mostly up to 76.9 µM
Procedure, shortened: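 Rice alpha-glucosidase (4 nM final) with 400 uM 4-methylumbelliferyl-alpha-D-glucopyranoside in citrate buffer pH 5.0, 20 min at room temperature, stopped at pH 10; fluorescence 365/440 nm, compounds 0.7 nM–77 uM, AC50 from Hill fits.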

Compound	outcome
CCc1nnc(NC(=O)c2ccc(NS(=O)(=O)c3ccccc3)cc2)s1	inactive
COc1ccc(Cl)cc1Nc1nc(NCCO)nc(N2CCCC2)n1	inactive
CCCCCCCCCN1C[C@H](O)[C@@H](O)[C@H](O)[C@H]1CO	inactive
Cc1cc(N2CCOCC2)nc2ccc(NC(=O)C3CCCCC3)cc12	inactive
CC(C)(C)Oc1ccccc1Nc1nc(NCCO)nc(N2CCCC2)n1	inactive
